From PubChem BioAssay
SW480 rerep: induces DNA re-replication in SW480 colon adenocarcinoma cells; SW480 DNA re-replication, Hoechst DNA content imaging, 48 h; Potency, µM (series often up to 46.1 µM), for inactives: at the highest dose re-replication activation, hits mostly activators; 1.8% of 340,000 active; further: % of control where 0% means no effect; nearly all actives have a fitted effect of over 55% in size
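Hoechst fluorescence of nuclei (405 nm excitation, 500-530 nm emission) measured by plate-scanning imager after 48 hr compound exposure at 37 C; re-replication scored as increased number of nuclei with elevated intensity.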
KB-3-1 cytotox: KB-3-1 parental cell cytotoxicity; KB-3-1 viability, CellTiter-Glo ATP luminescence, 72 h; Potency, µM (top dose mostly 46.1 µM), usual class: cytotoxic; 1.4% of 400,000 active; AID 1347075; further: on the % scale 0 is the no-effect control and ±100 the full control effect; nearly all actives have a fitted effect of over 60% in size
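Cells are dispensed, compounds pinned in, plates held at 37 °C for 72 h, then CellTiter-Glo is added and luminescence read after 10 minutes. Cell line: parental KB-3-1 in phenol-red-free DMEM, 10% FBS.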
RGS4 inh: blocks human RGS4-accelerated GTP hydrolysis; P49798; Transcreener GDP fluorescence polarization, RGS4-accelerated GTP hydrolysis; Potency, µM (highest dose often 114 µM), inactives show top-dose activity change, negative = inhibition, hits mostly inhibitors; 0.039% of 390,000 active; AID 504845; further: on the % scale 0 is the no-effect control and ±100 the full control effect; nearly all actives have a fitted effect of over 75% in size
Target sequence (P49798 whole entry, looked up): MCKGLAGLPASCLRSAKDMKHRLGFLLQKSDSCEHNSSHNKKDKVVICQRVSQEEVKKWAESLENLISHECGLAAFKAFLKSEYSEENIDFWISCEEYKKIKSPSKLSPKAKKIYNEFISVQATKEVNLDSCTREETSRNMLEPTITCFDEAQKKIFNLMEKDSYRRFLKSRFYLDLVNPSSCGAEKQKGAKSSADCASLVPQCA
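MLSMR compounds (23 nl, pin-transferred) preincubated 10 min at room temperature with a 500nM (2x) first reagent, then RGS4 at 900nM (2x) plus Transcreener GDP mix added; fluorescence polarization (620/688 nm) read before and after 90 min at 30 °C.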
KB-V1 cytotox: KB-V1 MDR subline cytotoxicity; KB-V1 MDR cells viability, CellTiter-Glo, 72 h; Potency, µM (doses to about 46.1 µM), hits mostly cytotoxic; 3.4% of 400,000 active; further: on the % scale 0 is the no-effect control and ±100 the full control effect; nearly all actives have a fitted effect of over 60% in size
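Cells of the MDR subline KB-V1 are plated, dosed with compound at multiple concentrations, and incubated 72 h at 37 degrees C; CellTiter-Glo is then added and luminescence read after 10 min.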
MCF10A rerep: DNA re-replication induction in MCF 10a cells. AID 624296. Potency, µM (top dose mostly 46.1 µM), without a hit: at the top dose activity, positive = re-replication, hits mostly activators. 2.9% of 350,000 active. MCF 10A DNA re-replication, Hoechst nuclear intensity, 48 h; further: % of control where 0% means no effect; nearly all actives have a fitted effect of over 50% in size
PTAP TSG101 blk: blocks PTAP/TSG101 interaction to inhibit HIV-1 budding | Q99816 | Fluorescence polarization, FITC-PTAP peptide / Tsg101 binding | Potency, µM (highest dose often 115 µM), inactives show at the highest dose activity change, negative = inhibition, most hits filed as inhibitors | 340,000 tested, under 10 active; active means well fitted inhibition curve with a large enough effect in the main read-out, with a control signal flat, not every such curve was filed as active; inconclusive means small, poorly fitted or top-dose-only effect, or effect the other way, or a change in a side signal; inactive means no such curve, though single readings can be large or run the other way; further: % of control where 0% means no effect
Target sequence (Q99816 whole entry, looked up): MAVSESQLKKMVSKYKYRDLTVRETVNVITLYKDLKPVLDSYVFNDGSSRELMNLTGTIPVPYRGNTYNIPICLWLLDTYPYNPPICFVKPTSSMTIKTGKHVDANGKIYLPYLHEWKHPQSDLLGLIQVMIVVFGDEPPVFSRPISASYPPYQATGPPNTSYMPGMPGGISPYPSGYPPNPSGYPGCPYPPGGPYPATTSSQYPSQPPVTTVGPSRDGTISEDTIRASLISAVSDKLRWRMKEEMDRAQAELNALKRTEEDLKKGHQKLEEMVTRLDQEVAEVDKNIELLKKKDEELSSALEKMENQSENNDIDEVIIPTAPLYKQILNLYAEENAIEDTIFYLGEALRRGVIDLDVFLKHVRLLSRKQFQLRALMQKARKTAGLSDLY
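Compounds were pin-transferred onto Tsg101 binding domain (10 uM final) in HEPES pH 7.5 buffer, then FITC-PTAP peptide was added at 50 nM final. After 20 min at RT, polarization reported peptide displacement across a qHTS concentration series.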
* hit, by the source's call; i = inactive; ? = inconclusive; / = no result shown; [ ] = dose if it differs, or a comment. Sampled rows, rich in hits. Any-hit rate of the full collection: about 6.6%. Unless noted, the call rests on the fitted dose curve; in most records, active means well fitted curve in the direction sought with a large enough effect; inconclusive means small, poorly fitted or top-dose-only effect, or another doubt; inactive means no such curve, though single readings can be large; an effect the other way counts as inactive or inconclusive. Potency means the concentration at half of the fitted maximal effect.

SMILES	SW480 rerep	KB-3-1 cytotox	RGS4 inh	KB-V1 cytotox	MCF10A rerep	PTAP TSG101 blk
CC(=O)c1nnn(-c2nc(N)nc(N(c3ccccc3)c3ccccc3)n2)c1C	-9%	i	-11%	10µM*	0%	-4%
COc1ccc(CNC(=O)C2CCN(S(=O)(=O)c3c(C)noc3/C=C/c3ccccc3F)CC2)cc1	/	/	-16%	/	/	/
O=C(NCCc1nc2ccccc2n1CCO)C1CCCCC1	/	?	/	i	/	/
CCOc1ccccc1C(=O)Nc1cccc2ccc(C)nc12	/	i	8%	?	/	/
CCc1ccc(C2=NN(c3ccc(S(N)(=O)=O)cc3)C(c3ccc(F)cc3)C2)cc1 (configuration not stated)	9.2µM*	?	-11%	?	?	0%
CCOC(=O)N1CCN(C(=O)c2cc(COc3ccc4ncccc4c3)on2)CC1	18%	?	2%	?	?	-2%
Cc1cccc(NC(=O)c2cccc(N3C(=O)C4C5CCC(C5)C4C3=O)c2)c1C (configuration not stated)	4%	i	11%	8.2µM*	2%	0%
COc1ccccc1C=CC(=O)C=Cc1ccccc1OC	8.2µM*	?	-48%	?	3.3µM*	-2%
Cc1ccccc1OCc1nc2ccccc2c(=O)n1N	-3%	i	9%	i	1%	-4%
CCn1c(C)c(C2N3CC4(C)CN2CC(CC)(C3)C4=O)c2ccccc21 (configuration not stated)	/	i	-15%	i	/	/
CCOC(=O)c1cnc(SCc2cccc3ccccc23)nc1N	-4%	?	-3%	18µM*	15%	-13%
O=C(Cc1ccc(OCCC2CCCCC2)cc1)NO	/	i	/	i	/	/
O=C(Nc1nnc(C2CC2)o1)c1ccc(S(=O)(=O)N2CCCCC2)cc1	20%	?	-10%	i	10%	-5%
O=C1C(F)=CC(COC(c2ccccc2)(c2ccccc2)c2ccccc2)OC1n1cc(F)c(=O)[nH]c1=O (configuration not stated)	7.3µM*	?	?	?	2.6µM*	-1%
Cc1ccc(NC(=O)C2CCC(CNC(=O)[C@@H]3Cc4ccccc4CN3)CC2)cc1 (some centres not stated)	2%	i	-3%	i	3%	-1%
CNc1ccc(/C=C/c2ccccc2)cc1	/	?	/	i	/	/
COc1cccc(-n2c(-c3ccccc3F)nc3c(cnn3-c3ccc(C)cc3)c2=O)c1	/	16µM*	-44%	i	/	/
O=C1CCCc2c1cc(C(=O)NCc1ccco1)c(=O)n2-c1ccc(Cl)cc1	-8%	?	-43%	16µM*	1%	-2%
CCn1c(=O)n(CC)c2cc(S(=O)(=O)N3CCc4ccccc43)ccc21	-5%	?	-6%	2.3µM*	2%	1%
CCc1nnc(NC(=O)c2oc3ccc(Br)cc3c2C)s1	-4%	i	7%	i	21µM*	-8%
CC1=NN(C(=O)c2cccc(Cn3nc(C)c([N+](=O)[O-])c3C)c2)C(O)(C(F)(F)F)C1 (configuration not stated)	?	i	-10%	?	5.8µM*	0%
Cc1cc(C(=O)CSc2nnc(-c3ccccc3)o2)c(C)n1CC1COc2ccccc2O1 (configuration not stated)	1%[9.22 µM]	i	-21%	i	?	-3%
COc1cc(/C=C2\SC(=Nc3ccccc3OC)NC2=O)ccc1O	21µM*	18µM*	-5%	?	8.2µM*	-2%
Cc1cc(NC(=O)CSc2nc3c(sc4ccccc43)c(=O)n2CCCN2CCOCC2)n[nH]1	7.3µM*	13µM*	11%	i	?	-1%
CC(NC(=O)CN1C(=O)NC2(CCCCCCC2)C1=O)c1ccccc1 (configuration not stated)	-1%	i	-32%	23µM*	-3%	3%
SMILES	SW480 rerep	KB-3-1 cytotox	RGS4 inh	KB-V1 cytotox	MCF10A rerep	PTAP TSG101 blk
CCOC(=O)c1c(-c2ccc(F)cc2)csc1NC(=O)CCN1CCOCC1	1%	i	-2%	15µM*	14%	-2%
N/C(=N\OC(=O)COc1ccccc1)c1ccccn1	18µM*	i	13%	i	4%	-4%
COc1ccc(Cn2c(=S)[nH]c3cc(OC)c(OC)cc3c2=O)cc1	0%	?	20%	i	?	-1%
Cc1cc(C)cc(N(C(=O)CNC(=O)c2cccs2)C(C(=O)NC2CCCC2)c2cccnc2)c1 (configuration not stated)	0%	i	-11%	i	21µM*	-11%
COc1ccc(C(=O)NCC(c2ccco2)S(=O)(=O)c2cccs2)cc1 (configuration not stated)	/	i	9%	i	/	/
COc1cccc(N2CCN(C(=O)c3cnc4c(-c5ccccc5)c(C)nn4c3C)CC2)c1	/	i	6%	i	/	/
O=C(Nc1ccccc1)C1=C[C@@H](C2CCCCC2)C[C@@H](OCc2ccc(CO)cc2)O1	?	?	-2%	i	16µM*	-4%
O=C(NC1CCCCC1)C(c1cccnc1)N(C(=O)CCl)c1ccccc1Cl (configuration not stated)	?	10µM*	8%	?	6%	0%
CCc1ccc(NC(=O)N2CCN(Cc3cc(=O)n4nc(-c5ccccc5OC)sc4n3)CC2)cc1	/	i	15%	i	/	/
CC(C)(C)NC[C@H](O)CSc1nc(-c2ccc(C(N)=O)s2)cs1	-3%	/	/	/	0%	/
O=C(CN1CCN(c2ccccc2)CC1)Nc1ccc(Oc2ccccc2)cc1	-2%	i	-24%	23µM*	1%	-2%
Cc1cccc(-c2noc(CN(C(=O)COc3ccc(Br)cc3C)C(C)C)n2)c1	/	i	12%	i	/	/
CC(=O)c1ccc2noc(-c3ccc(F)cc3)c2c1	-5%	i	-23%	i	-23%	-22%
CCOc1ccc(NC(=O)C2CCCN(S(=O)(=O)c3ccc(Br)s3)C2)cc1 (configuration not stated)	/	i	-2%	i	/	/
COc1ccc(Cc2nnc(NC(=O)c3ccccc3[N+](=O)[O-])s2)cc1	-75%	i	5%	i	23µM*	-8%
Cc1cc(C)cc(N2C(=O)CSC23C(=O)N(CC(=O)NCCc2ccccc2)c2ccccc23)c1 (configuration not stated)	/	i	-11%	i	/	/
CCOc1ccc(NC(=O)CCCn2c(C)c3cnn(-c4ccccc4)c(=O)c3c2C)cc1	/	i	-13%	i	/	/
S=c1[nH]c2ccc(Cl)cc2[nH]1	-5%	i	-52%	18µM*	2%	-14%
